From PubChem BioAssay (NCATS)
Results filed as inconclusive are left out. A call without a number means that no potency is given here. Active and inactive are the calls of the source. Unless noted, the call rests on the fitted dose curve; in most records, active means well fitted curve in the direction sought with a large enough effect; inconclusive means small, poorly fitted or top-dose-only effect, or another doubt; inactive means no such curve, though single readings can be large; an effect the other way counts as inactive or inconclusive.

Legend:
Furin (Homo sapiens) = Furin (Homo sapiens) (UniProt P09958); assay: Furin counterscreen qHTS for Zika virus inhibitors (AID 1347149); details: furin enzymatic counterscreen, fluorogenic substrate; series mostly up to 114 µM; further: nearly all actives have a fitted effect of over 70% in size; further: potency means the concentration at half of the fitted maximal effect;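 on activity change, negative = inhibition: purified recombinant full-length human furin enzyme at 5 nM; fluorescence gain from furin cutting a BOC-RVRR-AMC peptide substrate over 15 min; top concentration of the series differs between compounds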
How it was run: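 Fluorogenic cleavage of BOC-RVRR-AMC (2 microM final, Km ~15 µM) was monitored (ex 340, em 450 nm) at 37C after 15 min RT preincubation of 5 nM furin with compounds in HEPES pH 7.0 buffer with CaCl2 and Triton X-100. Percent inhibition was fitted to a 4-parameter Hill curve.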

[1] = Confirmatory screen GU Rhodamine qHTS for Zika virus inhibitors qHTS (AID 1347157); details: purified enzyme assay, Rhodamine110 substrate fluorescence, 15 min; series mostly up to 114 µM; further: nearly all actives have a fitted effect of over 70% in size; further: potency means the concentration at half of the fitted maximal effect
How it was run: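 Noncovalent NS2B hydrophilic domain/NS3 protease complex (25 nM final) in 10 mM Tris-HCl pH 8.0, 0.01% Tween 20, preincubated 15 min with compounds (up to 114 microM), then 1.5 microM Rhodamine110 substrate. Fluorescence change over 15 min fitted to 4-parameter Hill.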

[2] = Confirmatory screen NINDS Rhodamine qHTS for Zika virus inhibitors (AID 1347161); details: purified enzyme assay, Rhodamine110 substrate fluorescence, 15 min; series mostly up to 114 µM; further: nearly all actives have a fitted effect of over 60% in size; further: potency means the concentration at half of the fitted maximal effect;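 on activity change, negative = inhibition: purified Zika NS2B-NS3 protease with linked NS2B cofactor domain and Rhodamine110 peptide substrate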
How it was run: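 Aprotinin served as in-plate control. Conditions: 25 nM linked NS2B-NS3, pH 8.0 Tris buffer, titrated compounds, 15 min preincubation and 15 min reaction with 1.5 microM Rhod110 substrate at room temperature.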

[3] = ZIKV-mCherry secondary qHTS for Zika virus inhibitors (AID 1347158); details: Vero cells, ZIKV-mCherry infection imaging, 48-72 h; series mostly up to 49.2 µM; further: potency means the concentration at half of the fitted maximal effect; on activity change, negative = inhibition: top concentration of the series differs between compounds
How it was run: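 After overnight seeding at 37 °C, Vero cells receive compound and then ZIKV-mCherry (MOI 1). Following 48-72 h infection, cells are fixed, counterstained with Hoechst, and imaged; percent infected cells is derived from an mCherry intensity cut-off of 450 RFU.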

[4] = test system: Zika virus NS2B-NS3 protease (linked construct); assay: 384 well plate NINDS Rhodamine confirmatory qHTS for Zika virus inhibitors (AID 1347164); details: rhodamine-110 peptide substrate fluorescence; series mostly up to 1 mM;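 further: fluorescence from protease cleavage of Ac-LKRR-rhodamine 110 substrate; potency means the concentration at half of the fitted maximal effect; nearly all actives have a fitted effect of over 65% in size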
How it was run: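 Fluorescence at 485/538 nm was measured 25 minutes after adding 10 microM Ac-LKRR-Rd substrate, in the dark at room temperature. The protease (5, 30 or 60 nM final) had been preincubated ~15 minutes with compound; aprotinin as control.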

[5] = Tertiary RLuc qRT-PCR qHTS assay for Zika virus inhibitors (AID 1347169); details: infected Vero cells, reporter luminescence, 48-72 h; series mostly up to 1.74 µM; further: top concentration of the series differs between compounds; nearly all actives have a fitted effect of over 55% in size
How it was run: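 Orthogonal cell-based readout: luminescence measured 1-1.5 hrs after adding live-cell Renilla substrate to Vero cells that had been infected with ZIKV-RLuc (MOI 1-2) post-compound, incubated 48-72 hrs at 37 degrees C.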

[6] = target: Rap guanine nucleotide exchange factor 3 (Homo sapiens) (UniProt O95398); assay: Confirmatory qHTS for antagonist of cAMP-regulated guanine nucleotide exchange factor 3 (EPAC1) (AID 1645880); details: EPAC1 Rap1B-BODIPY-GDP exchange, fluorescence; series mostly up to 115 µM; further: potency means the concentration at half of the fitted maximal effect; nearly all actives have a fitted effect of over 55% in size
How it was run: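 Nucleotide exchange uses 100 nM EPAC1, 250 nM RAP1B-BODIPY-GDP and 50 uM GDP, with compounds in a concentration-titration series. After 5 min at room temperature, fluorescence (480 nm ex/540 nm em) is read every 5 min for 30 min. Data are normalized to control ATA and DMSO.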

[7] = target: Rap guanine nucleotide exchange factor 3 (Homo sapiens) (UniProt O95398); assay: Confirmatory qHTS for agonist of cAMP-regulated guanine nucleotide exchange factor 3 (EPAC1) (AID 1645881); details: EPAC1 Rap1B BODIPY-GDP exchange fluorescence, 100% = cAMP control response; series mostly up to 154 µM;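 further: EPAC1 catalysed release of BODIPY-GDP from Rap1B seen as fluorescence loss; nearly all actives have a fitted effect of over 75% in size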
[8] = target: Rap guanine nucleotide exchange factor 4 (Homo sapiens) (UniProt Q8WZA2); assay: Confirmatory qHTS for agonist of cAMP-regulated guanine nucleotide exchange factor 4 (EPAC2) (AID 1645884); details: EPAC2 GEF activity, Rap1B-BODIPY-GDP fluorescence, percent relative to cAMP agonist control; series mostly up to 154 µM;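 further: nucleotide exchange releases bodipy-GDP from Rap1 and this lowers its fluorescence; nearly all actives have a fitted effect of over 65% in size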
[9] = target: Rap guanine nucleotide exchange factor 4 (Homo sapiens) (UniProt Q8WZA2); assay: Confirmatory qHTS for antagonist of cAMP-regulated guanine nucleotide exchange factor 4 (EPAC2) (AID 1645885); details: EPAC2 Rap1B-BODIPY-GDP exchange fluorescence, biochemical; series mostly up to 114 µM; further: nearly all actives have a fitted effect of over 25% in size
[10] = target: Rap guanine nucleotide exchange factor 3 (Homo sapiens) (UniProt O95398); assay: Counterscreen qHTS for antagonist of cAMP-regulated guanine nucleotide exchange factor 3 (EPAC1) (AID 1645888); details: Rap1B-BODIPY-GDP nucleotide exchange, fluorescence; series mostly up to 154 µM;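 further: fluorescence loss as bound BODIPY-GDP is released from Rap1B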
How it was run: (§1)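 Rap1B–BODIPY-GDP (250 nM) with 50 uM GDP; compounds pin-transferred to 9.74 nM–152 uM final (activator) or from 7.32 nM upwards (inhibitor). Fluorescence Ex/Em 480/540 nm read at 5 and 30 min, then after adding cAMP or buffer, at room temperature.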

[11] = target: Rap guanine nucleotide exchange factor 3 (Homo sapiens) (UniProt O95398); assay: Counterscreen qHTS for agonist of cAMP-regulated guanine nucleotide exchange factor 3 (EPAC1) (AID 1645889); details: EPAC1 Rap1B-BODIPY-GDP exchange, fluorescence; series mostly up to 154 µM; further: nearly all actives have a fitted effect of over 40% in size
How it was run: as §1

[12] = target: Cytochrome P450 3A4 (Homo sapiens) (UniProt P08684); assay: qHTS Assay for Activators of Cytochrome P450 3A4 (AID 885); details: recombinant CYP3A4, Luciferin-PPXE luminescence, 60 min; series mostly up to 57.1 µM; further: nearly all actives have a fitted effect of over 65% in size
How it was run: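 20nM CYP3A4 + 25uM Luciferin-PPXE (=KM), 200mM KPO4; cpd 10 min RT; NADPH regen, 60 min RT; stop w/ detection buffer, 20 min; luminescence. Normalized to 57 uM ketoconazole.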

[13] = qHTS Assay for Lipid Storage Modulators (AID 1519; calls by dose curve); details: Drosophila S3 cells, BODIPY lipid droplet/cell ratio, laser cytometry, cells loaded with oleic acid
How it was run: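 Cells seeded at 5,000 per well were treated with compounds over a concentration series and loaded with oleic acid (400 uM, as added). Lipid droplet fluorescence (488 nm excitation, 500-530 nm channel) was read by laser-scanning cytometry and normalized to 20 uM Triacsin C.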

[14] = test system: Zika virus NS2B-NS3 protease (linked); assay: 384 well plate NINDS AMC confirmatory qHTS for Zika virus inhibitors (AID 1347163); details: Recombinant NS2B-NS3 protease, Ac-VKTGKR-AMC fluorescence; series mostly up to 1 mM; further: nearly all actives have a fitted effect of over 50% in size; further: potency means the concentration at half of the fitted maximal effect;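 on activity change, negative = inhibition: fluorescence of AMC released from Ac-VKTGKR-AMC peptide cleaved by the protease; top concentration of the series differs between compounds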
How it was run: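 Linked protease 5/30/60 nM final; cpds up to 1 mM final, ~15 min preinc. Substrate Ac-VKTGKR-AMC 30 microM final. RT, dark, 25 min; FI ex 355/em 460; normalized to no-enzyme/no-inhibitor ctrls.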

[15] = target: Calcium and integrin-binding protein 1 (Homo sapiens) (UniProt Q99828); assay: Primary qHTS for Identification of Calcium Integrin Binding Protein 1 (CIB1) Competitor (AID 1508620); details: CIB1-GST / FITC-alphaIIb peptide fluorescence polarization; series mostly up to 114 µM;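 further: GST tagged CIB1 binding a fluorescein labelled alphaIIb integrin peptide tracer; top concentration of the series differs between compounds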
How it was run: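 Fluorescence polarization competition: GST-tagged CIB1 (1 uM final) preincubated with compound 15 min at room temperature, then FITC-labelled alphaIIb peptide (100 nM final) added. After 15 min at room temperature, polarization read at Ex 480/Em 540.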

Chain of Rap guanine nucleotide exchange factor 3 (Homo sapiens) (O95398 whole entry, looked up): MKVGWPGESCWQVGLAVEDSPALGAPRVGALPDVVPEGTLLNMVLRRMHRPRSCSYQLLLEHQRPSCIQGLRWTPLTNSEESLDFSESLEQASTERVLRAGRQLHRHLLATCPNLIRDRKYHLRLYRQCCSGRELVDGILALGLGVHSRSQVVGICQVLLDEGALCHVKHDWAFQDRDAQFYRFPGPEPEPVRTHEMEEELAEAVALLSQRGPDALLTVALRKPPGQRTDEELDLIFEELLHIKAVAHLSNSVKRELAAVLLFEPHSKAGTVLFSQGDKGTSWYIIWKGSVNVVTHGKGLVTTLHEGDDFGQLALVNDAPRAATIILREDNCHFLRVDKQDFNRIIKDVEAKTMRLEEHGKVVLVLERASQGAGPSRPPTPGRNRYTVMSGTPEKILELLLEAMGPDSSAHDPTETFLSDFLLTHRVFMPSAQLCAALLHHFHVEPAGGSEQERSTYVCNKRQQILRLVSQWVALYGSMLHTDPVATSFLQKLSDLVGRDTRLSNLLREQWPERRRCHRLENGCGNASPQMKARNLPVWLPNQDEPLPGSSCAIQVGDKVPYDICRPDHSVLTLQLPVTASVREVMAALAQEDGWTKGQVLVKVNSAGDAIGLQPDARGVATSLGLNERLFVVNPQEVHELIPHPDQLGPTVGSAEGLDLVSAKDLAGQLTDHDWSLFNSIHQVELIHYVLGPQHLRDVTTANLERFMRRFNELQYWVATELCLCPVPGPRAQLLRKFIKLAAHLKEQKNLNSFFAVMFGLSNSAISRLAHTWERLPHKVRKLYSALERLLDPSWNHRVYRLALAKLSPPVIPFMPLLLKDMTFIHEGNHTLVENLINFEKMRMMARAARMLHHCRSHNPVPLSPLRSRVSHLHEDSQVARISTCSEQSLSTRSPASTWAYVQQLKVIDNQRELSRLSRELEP
Chain of Calcium and integrin-binding protein 1 (Homo sapiens) (Q99828 whole entry, looked up): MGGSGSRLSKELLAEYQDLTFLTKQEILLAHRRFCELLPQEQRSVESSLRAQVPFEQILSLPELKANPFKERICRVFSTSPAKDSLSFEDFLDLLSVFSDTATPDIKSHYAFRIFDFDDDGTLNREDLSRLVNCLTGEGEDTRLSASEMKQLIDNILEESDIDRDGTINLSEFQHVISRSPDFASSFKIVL
Chain of Furin (Homo sapiens) (P09958 whole entry, looked up): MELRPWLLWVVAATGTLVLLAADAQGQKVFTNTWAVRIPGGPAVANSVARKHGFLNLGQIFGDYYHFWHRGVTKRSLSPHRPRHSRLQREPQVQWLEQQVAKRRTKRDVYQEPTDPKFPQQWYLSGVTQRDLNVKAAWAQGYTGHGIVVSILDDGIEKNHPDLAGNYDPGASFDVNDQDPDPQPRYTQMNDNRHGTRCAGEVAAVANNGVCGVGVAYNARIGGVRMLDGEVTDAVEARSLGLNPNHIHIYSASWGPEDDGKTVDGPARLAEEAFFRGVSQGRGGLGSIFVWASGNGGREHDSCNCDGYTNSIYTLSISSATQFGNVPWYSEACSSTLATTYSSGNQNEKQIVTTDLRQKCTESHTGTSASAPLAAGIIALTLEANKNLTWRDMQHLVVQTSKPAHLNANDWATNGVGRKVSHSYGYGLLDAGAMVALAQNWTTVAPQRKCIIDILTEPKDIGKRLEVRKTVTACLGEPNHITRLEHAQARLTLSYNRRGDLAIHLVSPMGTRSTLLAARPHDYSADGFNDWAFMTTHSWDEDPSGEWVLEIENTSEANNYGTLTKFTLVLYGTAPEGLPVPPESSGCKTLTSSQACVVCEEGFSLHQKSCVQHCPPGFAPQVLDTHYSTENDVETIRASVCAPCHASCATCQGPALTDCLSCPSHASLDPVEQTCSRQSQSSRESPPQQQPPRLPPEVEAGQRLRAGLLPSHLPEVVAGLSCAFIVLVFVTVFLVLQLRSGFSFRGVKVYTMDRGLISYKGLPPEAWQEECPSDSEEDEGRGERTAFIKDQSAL
Chain of Rap guanine nucleotide exchange factor 4 (Homo sapiens) (Q8WZA2 whole entry, looked up): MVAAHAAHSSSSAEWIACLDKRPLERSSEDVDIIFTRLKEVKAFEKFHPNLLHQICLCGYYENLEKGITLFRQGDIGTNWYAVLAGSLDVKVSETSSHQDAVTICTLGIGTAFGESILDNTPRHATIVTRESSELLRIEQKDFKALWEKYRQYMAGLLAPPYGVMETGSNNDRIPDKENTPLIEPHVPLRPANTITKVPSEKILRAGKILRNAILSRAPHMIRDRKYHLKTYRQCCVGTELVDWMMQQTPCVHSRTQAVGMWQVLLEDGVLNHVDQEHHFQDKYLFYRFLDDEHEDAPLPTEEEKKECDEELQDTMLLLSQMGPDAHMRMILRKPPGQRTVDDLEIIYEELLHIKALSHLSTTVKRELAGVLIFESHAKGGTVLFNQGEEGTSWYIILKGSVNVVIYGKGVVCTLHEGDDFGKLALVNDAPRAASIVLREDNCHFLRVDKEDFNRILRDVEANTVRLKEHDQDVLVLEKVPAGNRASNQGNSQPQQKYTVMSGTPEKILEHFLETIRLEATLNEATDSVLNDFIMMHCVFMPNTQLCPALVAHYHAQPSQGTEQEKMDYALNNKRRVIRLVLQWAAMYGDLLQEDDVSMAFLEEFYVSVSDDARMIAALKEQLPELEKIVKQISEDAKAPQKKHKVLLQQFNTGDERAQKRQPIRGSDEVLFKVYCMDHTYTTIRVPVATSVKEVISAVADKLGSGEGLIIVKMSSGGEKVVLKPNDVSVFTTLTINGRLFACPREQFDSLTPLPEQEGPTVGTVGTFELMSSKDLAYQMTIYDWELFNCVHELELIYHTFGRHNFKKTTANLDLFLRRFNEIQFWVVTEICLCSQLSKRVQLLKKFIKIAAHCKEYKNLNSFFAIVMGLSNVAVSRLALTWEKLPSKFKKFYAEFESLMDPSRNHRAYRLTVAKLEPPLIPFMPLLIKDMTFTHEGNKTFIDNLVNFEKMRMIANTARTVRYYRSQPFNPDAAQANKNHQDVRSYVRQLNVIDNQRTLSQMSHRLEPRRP
Chain of Cytochrome P450 3A4 (Homo sapiens) (P08684 whole entry, looked up): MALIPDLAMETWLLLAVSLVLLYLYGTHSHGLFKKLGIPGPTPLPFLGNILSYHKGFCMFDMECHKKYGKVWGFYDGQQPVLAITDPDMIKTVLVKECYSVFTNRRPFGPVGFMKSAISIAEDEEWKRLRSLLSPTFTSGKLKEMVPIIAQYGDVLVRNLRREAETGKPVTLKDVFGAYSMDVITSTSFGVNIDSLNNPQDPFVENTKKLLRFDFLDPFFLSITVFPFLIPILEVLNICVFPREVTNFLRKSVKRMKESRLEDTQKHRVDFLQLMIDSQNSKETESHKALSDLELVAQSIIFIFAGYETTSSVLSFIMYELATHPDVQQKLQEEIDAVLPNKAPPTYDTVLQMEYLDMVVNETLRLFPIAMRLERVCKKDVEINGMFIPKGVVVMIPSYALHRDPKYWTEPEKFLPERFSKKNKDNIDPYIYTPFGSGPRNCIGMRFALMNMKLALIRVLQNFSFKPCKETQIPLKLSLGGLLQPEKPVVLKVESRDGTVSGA

Compound: COC(=O)C1=C(c2ccccc2)c2ccccc2S(=O)(=O)N1CC(=O)Nc1ccccc1C(F)(F)F
- Potency (Furin (Homo sapiens)): inactive
- Potency [1]: inactive
- Potency [2]: inactive

Compound: Cc1csc2nc(COC(=O)c3ccc(NC(=O)c4ccccc4Br)cc3)cc(=O)n12
- Potency (Furin (Homo sapiens)): 59.1 µM (active)
- Potency [1]: inactive
- Potency [2]: inactive

Compound: O=C(O)c1cc(-n2c(/C=C\c3ccc(F)cc3)nc3ccccc3c2=O)ccc1Cl
- Potency (Furin (Homo sapiens)): inactive
- Potency [1]: 39.8 µM (active)
- Potency [3]: inactive
- Potency [4]: 141 µM (active)
- Potency [5]: inactive

Compound: O=C(Nc1ccccc1C(=O)OCc1cc(=O)n2nc(C3CC3)sc2n1)c1ccc(Cl)cc1
- Potency (Furin (Homo sapiens)): 41.8 µM (active)
- Potency [1]: inactive
- Potency [2]: inactive
- Potency [5]: inactive

Compound: Cc1ccc2nc(-c3ccc(N=Nc4cc(S(=O)(=O)O)c5ccccc5c4O)cc3)sc2c1S(=O)(=O)O
- Potency (Furin (Homo sapiens)): 59.1 µM (active)
- Potency [1]: 3.16 µM (active)
- Potency [3]: inactive
- Potency [2]: 2.82 µM (active)
- Potency [4]: 15.8 µM (active)
- Potency [5]: inactive

Compound: O=C(O)c1c(-c2ccccc2)oc2ccc(OCc3ccc(Cl)c(Cl)c3)cc12
- Potency (Furin (Homo sapiens)): 66.3 µM (active)
- Potency [1]: 17.8 µM (active)
- Potency [3]: 8.91 µM (active)
- Potency [2]: 3.98 µM (active)
- Potency [4]: 17.8 µM (active)
- Potency [5]: inactive
- Potency [6]: 75.7 µM (active)
- outcome [7]: inactive
- outcome [8]: inactive
- activity change, negative = inhibition [9]: 10.2% [at 12.7 µM] (inactive)
- outcome [10]: inactive
- Potency [11]: inactive

Compound: O=C(O)c1cc(-c2ccc(C(F)(F)F)cc2)nc2n[nH]c(-c3ccccc3)c12
- Potency (Furin (Homo sapiens)): 52.7 µM (active)
- Potency [1]: 63.1 µM (active)
- Potency [3]: inactive
- Potency [2]: 50.1 µM (active)
- Potency [4]: 141 µM (active)
- Potency [5]: inactive

Compound: CC(C)(C)c1ccc(S(=O)(=O)Nc2ccc(O)c(Sc3nc4ccccc4s3)c2)cc1
- Potency (Furin (Homo sapiens)): inactive
- Potency [1]: 35.5 µM (active)
- Potency [2]: 28.2 µM (active)
- Potency [4]: 100 µM (active)

Compound: O=S(=O)(Nc1ccc(Cl)cc1)c1ccc(NS(=O)(=O)c2ccc3c(c2)OCCO3)cc1
- Potency (Furin (Homo sapiens)): inactive
- Potency [1]: 44.7 µM (active)
- Potency [2]: 35.5 µM (active)
- Potency [4]: 31.6 µM (active)

Compound: COc1ccc(-c2cc(=O)c3c(O)cc(O)c(-c4cc(-c5cc(=O)c6c(O)cc(O)cc6o5)ccc4OC)c3o2)cc1
- Potency [12]: inactive
- activity change, negative = inhibition ([13]; at 57.5 µM (top of the series)): 6.01% (inactive)
- max response ([13]; measured here: cell count channel max response): -20.7%
- max response ([13]; measured here: lipid channel max response): -15.6%
- Potency (Furin (Homo sapiens)): inactive
- Potency [1]: 25.1 µM (active)
- Potency [2]: 25.1 µM (active)
- Potency [14]: 112 µM (active)
- Potency [5]: inactive

Compound: O=c1oc2ccccc2cc1-c1nnc(Nc2ccc(Cl)cc2Cl)s1
- Potency (Furin (Homo sapiens)): inactive
- Potency [1]: 31.6 µM (active)
- Potency [2]: 15.8 µM (active)
- Potency [5]: inactive

Compound: O=C(OCC#CCSc1nnc(-c2cccc3ccccc23)o1)c1ccc(F)c(F)c1
- Potency (Furin (Homo sapiens)): 59.1 µM (active)
- Potency [1]: inactive
- Potency [2]: inactive
- Potency [5]: inactive

Compound: Cc1c(Cl)cccc1NS(=O)(=O)c1ccc(NS(=O)(=O)c2ccc3c(c2)OCCO3)cc1
- Potency (Furin (Homo sapiens)): inactive
- Potency [1]: 44.7 µM (active)
- Potency [2]: 25.1 µM (active)
- Potency [14]: 141 µM (active)
- Potency [4]: 39.8 µM (active)

Compound: CCOC(=O)c1ccc(Nc2nc3ccccc3nc2NS(=O)(=O)c2ccc(Cl)cc2)cc1
- Potency (Furin (Homo sapiens)): inactive
- Potency [1]: 3.16 µM (active)
- Potency [2]: 3.55 µM (active)
- Potency [14]: inactive

Compound: O=C(CNc1nnc(-c2ccc([S+](=O)([O-])N3CCCC3)cc2)n1-c1ccccc1)Nc1ccc(C(=O)O)cc1
- Potency (Furin (Homo sapiens)): inactive
- Potency [1]: inactive
- Potency [2]: inactive

Compound: O=C(Nc1ccccc1C(=O)OCc1cc(=O)n2nc(C3CC3)sc2n1)c1cccc(F)c1
- Potency (Furin (Homo sapiens)): inactive
- Potency [1]: inactive
- Potency [2]: inactive
- Potency [5]: inactive

Compound: CC(C)c1nn2c(=O)cc(COC(=O)c3cccc(NC(=O)c4ccccc4F)c3)nc2s1
- Potency (Furin (Homo sapiens)): inactive
- Potency [1]: inactive
- Potency [2]: inactive
- Potency [5]: inactive

Compound: O=C1OCC2=C1C(c1cccc(Cl)c1)CC(=O)N2c1ccc(C(F)(F)F)cc1 (stereo not given)
- Potency (Furin (Homo sapiens)): inactive
- Potency [1]: inactive
- Potency [2]: inactive
- Potency [5]: inactive

Compound: O=C(Nc1ccc(-c2nc3ccccc3s2)c(O)c1)c1ccc(Br)cc1
- Potency (Furin (Homo sapiens)): inactive
- Potency [1]: inactive
- Potency [2]: inactive
- Potency [5]: inactive

Compound: O=C(OCC#CCSc1nnc(-c2cccc3ccccc23)o1)c1ccc(OC(F)(F)F)cc1
- Potency (Furin (Homo sapiens)): 46.9 µM (active)
- Potency [1]: inactive
- Potency [2]: inactive
- Potency [5]: inactive
- outcome [15]: inactive

Compound: O=C(OCC#CCSc1nnc(-c2ccccc2F)o1)c1ccc(F)cc1
- Potency (Furin (Homo sapiens)): inactive
- Potency [1]: inactive
- Potency [2]: inactive
- Potency [5]: inactive
- outcome [15]: inactive

Compound: COC(=O)c1ccccc1NC(=O)CSc1nc(-c2ccccc2)cc(C(F)(F)F)n1
- Potency (Furin (Homo sapiens)): inactive
- Potency [1]: inactive
- Potency [2]: inactive
- Potency [5]: inactive

Compound: O=C(/C=C/c1ccc(C(F)(F)F)cc1)OC(C(=O)NC1CC1)c1ccccc1 (stereo not given)
- Potency (Furin (Homo sapiens)): inactive
- Potency [1]: inactive
- Potency [2]: inactive
- Potency [5]: inactive

Compound: O=C(OCC#CCSc1nnc(-c2cccc3ccccc23)o1)c1cccc(C(F)(F)F)c1
- Potency (Furin (Homo sapiens)): 37.3 µM (active)
- Potency [1]: inactive
- Potency [2]: inactive
- Potency [5]: inactive
- outcome [15]: inactive
